Source: PubChem
Only some compounds are listed: those with a hit (about 21% of all), similar ones and a draw of the others.
Shiga toxin inh – A qHTS for Small Molecule Inhibitors of Shiga Toxin; Vero cells, Shiga toxin protein synthesis inhibition reporter; inhibition, % at 38.7 µM; 290,000 compounds, 9.2% hits; AID 2315, 2010; in the data active means inhibition mostly above about 28%, no sharp cut-off; inactive means mostly below about 43%; further: 0% is about no effect
Pf growth 96h – Primary qHTS for delayed death inhibitors of the malarial parasite plastid, 96 hour incubation | 320,000 compounds, 6.9% hits | P. falciparum luciferase reporter growth, 96 h | Potency, µM (doses to about 28.7 µM), for inactives: top-dose activity change, negative = inhibition, usual class: inhibitors; further: potency means the concentration at half of the fitted maximal effect; on the % scale 0 is the no-effect control and ±100 the full control effect
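Erythrocytes infected with luciferase-expressing P. falciparum were dispensed at 2% hematocrit and 0.05% parasitemia (final), then incubated with compounds 96 hours at 37 C in 5% CO2. Luminescence after detection reagent addition reported growth.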
Pf growth 48h – Primary qHTS for delayed death inhibitors of the malarial parasite plastid, 48 hour incubation; AID 504832, 2011; Potency, µM (titrated, usually from 28.7 µM), inactives show at the top dose activity change, negative = inhibition, usual class: inhibitors; P. falciparum luciferase growth in erythrocytes, 48 h; 310,000 compounds, 5.9% hits; further: potency means the concentration at half of the fitted maximal effect; on the % scale 0 is the no-effect control and ±100 the full control effect
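Luminescence readout; reporter = integrated firefly luciferase in P. falciparum. RBC culture at 2% hematocrit, 0.1% parasitemia final, 37 C/5% CO2; decreased signal taken as growth inhibition.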
CHX counter – Cycloheximide Counterscreen for Small Molecule Inhibitors of Shiga Toxin; cell reporter, cycloheximide protein synthesis inhibition counterscreen; max response, %; 300,000 compounds, 12% hits; AID 2314, 2010; in the data active means max response mostly above about 13%, no sharp cut-off; inactive means mostly below about 14%; further: read at 38.3 µM for the half of the compounds with a filed dose; 0% is about no effect
* hit, by the source's call; i = inactive; u = inconclusive; x = not tested or not shown; + = active, no number. Unless noted, the call rests on the fitted dose curve; in most records, active means well fitted inhibition curve with a large enough effect; inconclusive means small, poorly fitted or top-dose-only effect, or another doubt; inactive means no such curve, though single readings can be large or run the other way.

SMILES	Shiga toxin inh	Pf growth 96h	Pf growth 48h	CHX counter
COc1ccc(C(=O)CSc2n[nH]c(=O)n2Cc2ccco2)cc1	44*	64%	u	32*
COCCCNC(=O)c1ccc(N2CCOCC2)c(NS(=O)(=O)c2ccc(OC)cc2)c1	-7	x	-14%	-8
CCC(C(=O)Nc1ccncc1)c1ccccc1 (stereo unspecified)	-6	26%	4.7µM*	-2
COc1ccc(C(=O)OC(C)CN2CCN(C)CC2)cc1OC (stereo unspecified)	10	0%	13%	4
OC(COc1ccc(OCC(O)CN2CCCCC2)cc1)CN1CCCCC1 (stereo unspecified)	x	-26%	u	-1
Cc1cc(=O)[nH]c(SCC(=O)Nc2nonc2C)n1	1	0%	14%	-2
O=C(COc1ccc(F)cc1)NCCc1nc2ccccc2[nH]1	-7	x	x	-2
COc1cc2c(cc1OC)C(c1cccs1)N(C(=S)NC(C)C)CC2 (stereo unspecified)	-2	u	2.6µM*	-2
CCOC(=O)c1cc2c(nc1N)CC(C)(CC)OC2 (stereo unspecified)	116*	x	121%	49*
O=C(Cn1cc(S(=O)(=O)Cc2cccc([N+](=O)[O-])c2)c2ccccc21)N1CCOCC1	-2	1%	u	-2
COc1ccccc1NC(=O)CSc1nnc(-c2ccoc2C)n1C	-2	0%	1%	-1
Cc1ccc(-c2cccc(-c3cc(=O)oc4ccc(C(C)(C)C)cc34)c2)cc1	i	x	x	5
C[C@@H]1C(=O)N(S(=O)(=O)c2ccccc2[N+](=O)[O-])[C@H]1c1ccc(-c2ccccc2)cc1	-7	x	x	-1
O=C(Cc1cccs1)Nc1cccc(C(=O)Nc2ccc(C(=O)O)cc2)c1	-5	0%	-13%	-2
Cc1cc(C)nc(Nc2cccc(C(F)(F)F)c2)n1	15	-29%	4%	2
NC12CC3CC(C1)CC(CC(=O)O)(C3)C2	-5	4%	0%	5
O=C(N/N=C/c1c(F)cccc1Cl)C1CC1	-4	23%	3%	-5
CC(CN1CCOCC1)C(=O)O (stereo unspecified)	-4	9.3µM*	-25%	-3
O=C(Nc1nccs1)c1ccc([N+](=O)[O-])cc1Cl	51	10µM*	55%	12
COc1ccc2cc(C(=O)C3CCCN(C(=O)CCc4cnn(C)c4)C3)ccc2c1 (stereo unspecified)	43*	u	11%	27*
COc1cc(C(=O)N2CCN(C)C(C)C2)ccc1OC1CCN(C(C)=O)CC1 (stereo unspecified)	33	-17%	13%	5
CC(C)(C)SCCNC(=O)COc1ccccc1	16	28%	26%	27*
CCOC(=O)c1sc(NC(=S)NC(=O)c2ccco2)nc1C	50	u	39%	42*
CCOc1ccc(-c2csc(NC(=O)CSC3=NC(=O)CN3C(C)=O)n2)c2ccccc12	-10	10µM*	u	-6
CC/C(=N\NC(=O)c1nnn(-c2nonc2N)c1-c1cccc(OC)c1)c1ccc(C)cc1	14	u	-11%	-2
SMILES	Shiga toxin inh	Pf growth 96h	Pf growth 48h	CHX counter
COc1ccc(OCC(=O)NNC(=O)c2cc3ccccc3o2)cc1	-4	-9%	0%	-4
CSc1ncccc1C(=O)Nc1nc(C(C)(C)C)cs1	18*	10%	8%	21*
COCCN(CCOC)c1nc(-c2ccccc2)nc2ccccc12	14	u	13µM*	0
CSc1ccc(CNC(=O)C2Cc3cc(S(=O)(=O)N4CCCCC4)ccc3N2C(C)=O)cc1 (stereo unspecified)	13	15µM*	-22%	6
COc1cc(/C=N/NC(=O)c2cccs2)ccc1OCc1ccccc1	53*	u	u	28*
COc1ccc(-c2sc3ccc(OC)cc3c2C#CCCO)cc1	-5	u	-18%	-2
O=C(CNC(=O)c1cn2ccccc2n1)Nc1ccc(F)c(F)c1	x	146%	92%	x
Cn1c(CNC(=O)c2ccccc2F)nnc1SCCOc1ccccc1	-13	u	-9%	-1
CCCN(CCC)CCCNC(=S)Nc1ccc2nc(N3CCN(CC)CC3)cc(C)c2c1	1	-27%	4.1µM*	-4
Cc1ccnc(N2C(=O)c3ccccc3C2O)c1 (stereo unspecified)	42	15%	x	39*
CCc1ccccc1NC1=NCC(=O)N1Cc1ccc2c(c1)OCO2	-6	4.1µM*	-19%	-3
CCc1cc2c(=O)[nH]c(-c3ccccn3)nc2s1	126*	3.3µM*	u	89*
CCOc1ccc(NC(=O)c2c(NC(=O)CNCCN3CCOCC3)sc3c2CCC3)cc1	5	6%	0.33µM*	12
c1ccc(Cn2ncc3ccccc32)cc1	18	-1%	4%	8
CCCCn1c(N)c(N(CCOC)C(=O)C2CC(=O)N(c3cccc(SC)c3)C2)c(=O)[nH]c1=O (stereo unspecified)	x	4%	2%	x
CCc1cc(=O)oc2cc(OCC(=O)N(CC)CC)c(Cl)cc12	3	10µM*	x	5
C/C(CC(=O)Nc1ccc(N(C)C)cc1)=N\NC(=O)c1ccc(F)cc1	36*	19%	-11%	31*
O=[N+]([O-])c1cccc(-c2ccc(SCc3cccnc3)nn2)c1	52	98%	10%	44*
CC(C)c1ccc(/C=C/C(=O)Nc2nn[nH]n2)cc1	28	12%	39%	13*
COc1cc(/C=C2\SC(=O)N(CCNC(=O)c3sc4cc(F)ccc4c3Cl)C2=O)cc(OC)c1OC	12	u	u	0
O=C(N/N=C/C(Br)=C/c1ccccc1)c1cnccn1	99*	u	u	50*
O=C(C1CC1)N1CCc2cc(Br)cc(S(=O)(=O)NCCCN3CCCC3)c21	-17	9.3µM*	-1%	-3
CC(=O)N(/N=C/c1ccc([N+](=O)[O-])o1)c1nc2ccccc2c(=O)n1-c1ccccc1	6	-7%	-7%	1
CC(C)[C@@]1(c2ccccc2)ON(c2ccccc2C(F)(F)F)C1=O	x	u	1.7µM*	x
Brc1ccc(-c2ccc(/C=N/Nc3nc4ccccc4[nH]3)o2)cc1	78*	13µM*	0.41µM*	49*
SMILES	Shiga toxin inh	Pf growth 96h	Pf growth 48h	CHX counter
O=c1[nH]c(N/N=C\c2ccc3c(c2)OCO3)nc2ccccc12	54*	-29%	-76%	53*
CCCc1ccc(OCc2nc(-c3ccc(NC(=O)c4ccco4)cc3)no2)cc1	57	u	u	47*
CCOC(=O)C1CCN(C(=O)c2oc3ccc4c(c3c2C)C(O)CC2(CCCCC2)O4)CC1 (stereo unspecified)	1	0%	u	10
CC1CC(=O)N(CC(=O)NCc2ccccc2)c2ccccc2S1(=O)=O (stereo unspecified)	-9	-10%	6%	-1
Cc1ccc(NC(=O)C2CC(=O)N(CCc3ccccc3)C2)cc1Cl (stereo unspecified)	x	-5%	u	x
Cc1nc(-c2ccccc2)sc1C(N)=O	0	14%	24%	15
CS(=O)(=O)c1ccc2nc(NC(=O)c3cc([N+](=O)[O-])cc([N+](=O)[O-])c3)sc2c1	x	4%	-8%	-3
C(=N\NC1=Nc2cccc3cccc1c23)/c1ccccc1	43*	323%	330%	87*
CCOc1ccc(C(=O)NC(=S)Nc2ncccc2C)cc1[N+](=O)[O-]	33*	0%	22%	25*
COc1cccc(CNC(=O)C2CCCN(S(=O)(=O)c3ccc4c(c3)C(C)(C)C(=O)N4C)C2)c1 (stereo unspecified)	-2	7%	u	1
Cc1cc(Cl)c2cc3ccccc3cc2n1	24	8%	-10%	1
CCOc1ccc(NC(=O)c2ccc(N3CC4CC(C3)c3cccc(=O)n3C4)c(N)c2)cc1 (stereo unspecified)	-2	u	-13%	3
COc1ccc(C(=O)/C=C/C(=O)N(CC(=O)NC2CCCCC2)Cc2ccccc2)c(O)c1	-4	2.6µM*	u	2
